4 compounds from PubChem BioAssay (NCATS) can be followed below.

In assay [1] the target is Nucleoprotein (Lymphocytic choriomeningitis virus (strain Armstrong)) (UniProt P09992). As to the kind of experiment: qHTS for Inhibitors of the Functional Ribonucleoprotein Complex (vRNP) of Lymphocytic Choriomeningitis Arenaviruses (LCMV): LCMV Primary Screen - GLuc reporter signal (AID 1347086; calls by dose curve; also: potency is read from the fitted curve at half-maximal effect; nearly all actives have a fitted effect of over 70% in size).
Sequence of Nucleoprotein (Lymphocytic choriomeningitis virus (strain Armstrong)) (P09992 whole entry, looked up, the tested form may be a part): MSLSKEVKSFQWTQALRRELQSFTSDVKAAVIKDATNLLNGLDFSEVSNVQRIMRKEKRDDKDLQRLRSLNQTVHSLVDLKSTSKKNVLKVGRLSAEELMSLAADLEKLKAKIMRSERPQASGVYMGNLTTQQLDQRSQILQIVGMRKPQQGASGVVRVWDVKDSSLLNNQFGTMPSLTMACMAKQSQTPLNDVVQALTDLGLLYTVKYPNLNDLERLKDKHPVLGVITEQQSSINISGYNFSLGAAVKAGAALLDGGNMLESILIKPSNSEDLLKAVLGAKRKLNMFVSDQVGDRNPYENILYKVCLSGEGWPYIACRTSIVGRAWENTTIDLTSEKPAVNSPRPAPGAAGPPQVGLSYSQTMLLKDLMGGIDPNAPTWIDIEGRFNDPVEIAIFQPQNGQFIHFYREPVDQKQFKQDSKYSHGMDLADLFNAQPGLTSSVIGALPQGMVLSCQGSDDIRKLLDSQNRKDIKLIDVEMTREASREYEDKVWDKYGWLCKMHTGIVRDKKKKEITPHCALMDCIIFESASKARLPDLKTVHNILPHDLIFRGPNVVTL
Assay [2] concerns Zika virus NS2B-NS3 protease. The assay is described as follows: Primary screen GU AMC qHTS for Zika virus inhibitors (AID 1347154).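 Also: 0% = no-inhibitor control and -100% = no-enzyme control; nearly all actives have a fitted effect of over 70% in size.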 A digest of the protocol: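 Unlinked Zika NS2B hydrophilic domain–NS3 protease complex at 25 nM in 10 mM Tris-HCl pH 8.0, 0.01% Tween 20, with an AMC peptide substrate. Fluorescence change (340/450 nm) over 15 min at room temperature, normalized to controls, fitted to 4-parameter Hill.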

Another assay addresses Furin (Homo sapiens) (UniProt P09958). The assay is described as follows: Furin counterscreen qHTS for Zika virus inhibitors (AID 1347149).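 Also: purified recombinant full-length human furin enzyme at 5 nM; fluorescence gain from furin cutting a BOC-RVRR-AMC peptide substrate over 15 min; top concentration of the series differs between compounds; plate controls were no-inhibitor control for no effect and no-enzyme control for full effect; nearly all actives have a fitted effect of over 70% in size.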 The method in brief:
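Counterscreen measures cleavage of 2 microM BOC-RVRR-AMC, below its ~15 microM Km, by 5 nM full-length human furin at pH 7.0 after a 15-min compound preincubation. Inhibition derives from the 15-min fluorescence increase at 37C.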

For assay [3], the system named is Zika virus NS2B-NS3 protease (unlinked). The assay is described as follows: Optimization of GU AMC qHTS for Zika virus inhibitors: Unlinked NS2B-NS3 protease assay (AID 1347151).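 Also: series mostly up to about 52 µM; 0% = no-inhibitor control and -100% = no-enzyme control; nearly all actives have a fitted effect of over 80% in size.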 The method in brief: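 Fluorescence read-out (340 nm ex / 450 nm em) of AMC peptide cleavage, taken immediately and after 15 min at room temperature (~20% conversion). Enzyme was the unlinked NS2B–NS3 complex at 25 nM in Tris pH 8.0 buffer.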

Assay [4] in a line: Vero cells viability qHTS for Zika virus inhibitors (AID 1347167). Also: % is scaled to controls: 0 for no effect and ±100 for the full control effect. A digest of the protocol:
(§1)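 qHTS titration; 24-48 h compound exposure, 37 degrees C/5% CO2; DMEM, 4% FBS; CellTiter Glo ATP luminescence.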

Assay [5] is described as follows: Tertiary RLuc qRT-PCR qHTS assay for Zika virus inhibitors (AID 1347169). Also: nearly all actives have a fitted effect of over 55% in size. Also: potency is read from the fitted curve at half-maximal effect. The method in brief: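 Luminescence read-out: live-cell Renilla luciferase substrate applied to infected Vero cells, signal measured after 1-1.5 hrs. Cells had received compound before ZIKV-RLuc (Cambodian strain, MOI 1-2) infection and were incubated 48-72 hrs at 37 degrees C.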
Assay [6] can be described thus: Primary qHTS for small molecule stabilizers of the endoplasmic reticulum resident proteome: Secreted ER Calcium Modulated Protein (SERCaMP) assay (AID 1508630). Also: potency is read from the fitted curve at half-maximal effect. A digest of the protocol: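 The SH-SY5Y reporter protocol was run at 3 concentrations up to 38.3 uM (primary) or 11 concentrations (follow-up): 16 h compound, 100 nM thapsigargin for 4 h, then extracellular luciferase luminescence.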

Assay [7] can be described thus: HepG2 cells viability qHTS for Zika virus inhibitors (AID 1347168). Also: % is scaled to controls: 0 for no effect and ±100 for the full control effect. The method in brief: as §1
A short description of assay [8]: Counterscreen qHTS for small molecule stabilizers of the endoplasmic reticulum resident proteome: GLuc-NoTag assay (AID 1508627).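 Also: SH-SY5Y cells given compound then 100 nM thapsigargin to empty ER calcium; series mostly up to about 76 µM; 0% = thapsigargin alone and -100% = DMSO vehicle control.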 A digest of the protocol: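 Counterscreen line: SH-SY5Y-GLuc-NoTag. Seed, 5 h; compound, 19 h; thapsigargin 100 nM, 4 h; 37C/5% CO2. Readout: secreted GLuc luminescence, coelenterazine 0.07x final, no lysis.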
A short description of assay [9]: Cell Viability qHTS for small molecule stabilizers of the endoplasmic reticulum resident proteome (AID 1508629).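 Also: human SH-SY5Y neuroblastoma cells carrying the GLuc-SERCaMP reporter; compound exposure about 46 h in total before the viability read; % is scaled to controls: 0 for no effect and ±100 for the full control effect.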 As to conditions: cell viability counter-screen, 100 nM thapsigargin for final 4 h.

Records with an inconclusive call do not appear. A number with no mark means an inactive call. Active and inactive are the calls of the source. Unless noted, calls follow the shape of the dose curve; as a rule, active = well fitted curve in the direction sought with a large enough effect; inconclusive = small, poorly fitted or top-dose-only effect, or another doubt; inactive = no such curve, though single readings can be large; an effect the other way counts as inactive or inconclusive.

Sequence of Furin (Homo sapiens) (P09958 whole entry, looked up): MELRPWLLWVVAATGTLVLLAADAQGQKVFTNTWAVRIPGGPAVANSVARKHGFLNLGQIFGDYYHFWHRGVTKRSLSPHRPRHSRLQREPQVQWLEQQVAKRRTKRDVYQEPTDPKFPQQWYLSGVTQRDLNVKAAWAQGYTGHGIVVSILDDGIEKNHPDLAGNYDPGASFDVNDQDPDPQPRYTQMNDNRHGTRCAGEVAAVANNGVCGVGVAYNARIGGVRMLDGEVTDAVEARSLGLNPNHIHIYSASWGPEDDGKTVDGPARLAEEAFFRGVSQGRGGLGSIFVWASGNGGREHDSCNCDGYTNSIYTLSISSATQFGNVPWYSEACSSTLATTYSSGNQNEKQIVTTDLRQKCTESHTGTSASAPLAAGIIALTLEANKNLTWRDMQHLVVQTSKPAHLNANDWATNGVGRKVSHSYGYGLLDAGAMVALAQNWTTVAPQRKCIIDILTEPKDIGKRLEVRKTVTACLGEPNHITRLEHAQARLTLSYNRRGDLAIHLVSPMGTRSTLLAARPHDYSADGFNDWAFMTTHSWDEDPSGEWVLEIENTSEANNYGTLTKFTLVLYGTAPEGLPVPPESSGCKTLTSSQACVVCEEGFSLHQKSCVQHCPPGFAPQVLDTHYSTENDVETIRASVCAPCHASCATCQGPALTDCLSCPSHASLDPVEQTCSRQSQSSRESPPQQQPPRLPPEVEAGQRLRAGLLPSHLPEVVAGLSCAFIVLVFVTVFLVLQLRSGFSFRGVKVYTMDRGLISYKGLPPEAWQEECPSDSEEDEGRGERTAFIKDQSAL

Take `COc1ccc(-c2cc(=O)c3c(O)cc(O[C@@H]4O[C@H](CO[C@@H]5O[C@@H](C)[C@H](O)[C@@H](O)[C@@H]5O)[C@@H](O)[C@H](O)[C@@H]4O)cc3o2)cc1O`: the Potency in assay [1] is 10.9 µM (active).
Turning to `OC[C@H]1O[C@@H](n2cnc3cc(Cl)c(Cl)cc32)[C@H](O)[C@H]1O`, the Potency result in [2] was “inactive”.
Take `C[C@@H]1O[C@@H](O[C@H]2C[C@@H](O)[C@]3(CO)C4C(CC[C@]3(O)C2)[C@@]2(O)CC[C@H](C3=CC(=O)OC3)[C@@]2(C)C[C@H]4O)[C@H](O)[C@H](O)[C@H]1O` (stereo partly specified): the Potency entry (with Furin (Homo sapiens); in assay [2]; in assay [4]; in assay [6]) was “inactive” each time. In addition, the result in assay [3] was inactive. Moreover, the Potency in assay [5] was 0.234 µM (active).
For `CN1CC[C@@]23CCCCC2C1Cc1ccc(O)cc13` (stereo partly specified), the Potency entry (with Furin (Homo sapiens); in assay [4]; in assay [7]; in assay [5]; in [8]) was “inactive” throughout. Further, the result in assay [3] was inactive. Moreover, in assay [9], the max response is 30%. The Potency in assay [6] was 35.5 µM (active).
